Shown are actives, neighbours in structure and some others; about 19% of the full set was active somewhere.
KB-V1 MDR tox – kills drug-selected multidrug resistant KB-V1 cells; KB-V1 MDR cells viability, CellTiter-Glo, 72 h; Potency, µM (titrated, usually from 46.1 µM), actives largely listed as cytotoxic; 400,000 compounds, 3.4% hits; AID 1347076; also: nearly all actives have a fitted effect of over 60% in size
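Luminescent ATP read-out (CellTiter-Glo, 10 min) measures survival of drug-selected KB-V1 MDR cells after 72 h, 37 degrees C compound exposure. Medium: phenol-red-free DMEM, 10% FBS. Values from fitted concentration-response curves.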
HT1080NT lethal – kills 2HG-producing HT-1080-NT fibrosarcoma cells | HT-1080-NT fibrosarcoma viability, CellTiter-Glo ATP luminescence, 48 h | Potency, µM (doses to about 46.1 µM), for the others: at the top dose activity, negative = less viability, most hits filed as cytotoxic | 360,000 compounds, 1.6% hits | AID 686970;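 also: NT is the 2HG producing partner of a matched IDH1 knockdown line; 0% = DMSO-treated cells and -100% = media-only wells without cells; nearly all actives have a fitted effect of over 55% in size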
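Toxicity toward the 2HG-producing NT line was scored as %Activity, normalised to DMSO and no-cell wells, from CellTiter-Glo luminescence after 48 hours' treatment.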
KB-3-1 tox – KB-3-1 parental cell cytotoxicity | KB-3-1 viability, CellTiter-Glo ATP luminescence, 72 h | Potency, µM (highest dose often 46.1 µM), hits mostly cytotoxic | 400,000 compounds, 1.4% hits | AID 1347075; also: nearly all actives have a fitted effect of over 60% in size
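72 h, 37 °C compound treatment of KB-3-1 parental cells; CellTiter-Glo added, 10 min, luminescence read. Data corrected against DMSO-only plates and normalized before curve fitting.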
HT1080 IDH1KD tx – toxicity to HT-1080 IDH1 knockdown cells (counter line) | HT-1080 IDH1 knockdown viability, ATP luminescence, 48 h | Potency, µM (titrated, usually from 46.1 µM), inactives show at the highest dose activity, negative = toxicity, most hits filed as cytotoxic | AID 686971 | 360,000 compounds, 2% hits;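 also: 0% = DMSO wells and -100% = cell-free medium wells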
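Knockdown cells (IDH1KD HT-1080) received compounds 2 h after plating at 750 cells/well and were kept 48 h at 37 °C in 5% FBS RPMI. A CellTiter-Glo luminescence read gave % activity for curve fitting.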
DT40 TDP1 CPT – growth inhibition of DT40 Tdp1-/-;hTDP1 cells with camptothecin (screen for TDP1 inhibitors). chicken DT40 Tdp1-/-;hTDP1 cells + 20 nM CPT, ATP luminescence, 48 h. Potency, µM (highest dose often 46.2 µM), without a hit: top-dose activity change, negative = growth inhibition, hits mostly inhibitors. 420,000 compounds, 12% hits. AID 686979; also: nearly all actives have a fitted effect of over 55% in size
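Chicken DT40 Tdp1-/- cells stably complemented with human TDP1 were seeded at 400 cells/well in medium containing 20 nM camptothecin, exposed to pin-transferred compounds, and grown at 37 °C for at least 48 hr. Viability was read as ATP luminescence.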
TDP1 cell noCPT – qHTS for Inhibitors of human tyrosyl-DNA phosphodiesterase 1 (TDP1): qHTS in cells in absence of CPT. DT40 Tdp1-/- hTDP1 cells, no CPT, ATP luminescence, 48 h. 420,000 compounds, 15% hits. Potency, µM (series often up to 46.2 µM), without a hit: at the highest dose activity change, negative = growth inhibition, actives largely listed as inhibitors; also: nearly all actives have a fitted effect of over 55% in size
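Readout: luminescence from CellTiter-Glo after 30 min in the dark at RT. Cells: DT40 Tdp1-/- with stable hTDP1, 400/well. Exposure: compounds alone, ≥48 hr, 37 °C.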
* marks the source's active call; other numbers are inactive results; i = inactive; ? = inconclusive; . = not tested or not shown; ! = not active in a repeat; [ ] = another dose, or the depositor's remark. Calls follow the shape of the dose curve; as a rule, active = well fitted curve in the direction sought with a large enough effect; inconclusive = small, poorly fitted or top-dose-only effect, or another doubt; inactive = no such curve, though single readings can be large; an effect the other way counts as inactive or inconclusive. Unless noted, % is scaled to controls: 0 for no effect and ±100 for the full control effect; potency is read from the fitted curve at half-maximal effect.

SMILES	KB-V1 MDR tox	HT1080NT lethal	KB-3-1 tox	HT1080 IDH1KD tx	DT40 TDP1 CPT	TDP1 cell noCPT
CC1=C(C(=O)N(C(C)C)C(C)C)CC(CC(=O)NCC2CCCCC2)C(=O)N1Cc1ccc(C(C)(C)C)cc1 (stereo not given)	i	?	.	23.5µM*	18.7µM*	18.7µM*
COc1cc(CNc2ncc(-c3ccc(Cl)cc3)n2C)cc(OC)c1OC	?	-18.2%	i	-17.4%	13µM*	2.06µM*
COc1ccc(CC(=O)N2CC(=O)Nc3ccc(F)cc3C2c2ccccc2)cc1 (stereo not given)	i	.	i	.	?	?
O=C(c1ccc(F)cc1)N1CCN(S(=O)(=O)c2ccc(Br)cc2)CC1	i	-2.4%	i	-0.5%	?	?
C[C@@]12C(=O)N(c3ccccc3)C(=O)N1[C@@H]1c3ccccc3OC[C@@H]1[C@H]2c1ccccc1	?	-13.9%	?	-18.8%	16.4µM*	?
CCOc1cc(-c2sc(Nc3ccccc3)n[n+]2-c2ccc(F)cc2)ccc1OC	i	-0.6%	?	-1.0%	-14.7%	-17.5%
Cc1ccc(S(=O)(=O)CCc2nnc(NC(=O)c3ccccn3)s2)cc1	i	-7.7%	i	-1.4%	?	20.6µM*
CC(C)c1ccc(CNc2ncccn2)cc1	i	4.4%	i	8.7%	-15.6%	-20.7%
CCOC(=O)N/N=C/c1ccccc1OCc1ccc(Cl)cc1	i	2.4%	i	-2.3%	?	29.1µM*
Cc1ccc2nc(NC(=S)NC(=O)c3ccco3)sc2c1	?	15.1%	?	21.2%	5.17µM*	3.26µM*
CNC(=O)c1[nH]cnc1C(=O)N[C@@H](C)C(=O)OC(C)(C)C	i	-1.0%	i	-0.5%	-0.2%	-11.4%
Cn1c(=O)n(C)c2cc(/C=N/NC(=O)c3ccc(Cl)cc3)ccc21	i	?	i	?	?	?
Cc1[nH]n(-c2ccc([N+](=O)[O-])cc2)c(=O)c1C=NCCc1c(C)[nH]c2ccccc12	16.4µM*	-22.6%	i	-23.2%	16.4µM*	16.4µM*
CC[C@]12c3[nH]c4ccc(Cl)cc4c3CCN1C(=O)[C@@H](CC(=O)NCC13CC4CC(CC(C4)C1)C3)C[C@@H]2C(=O)N1CCN(C(=O)C2CC2)CC1	i	16.4µM*	?	23.1µM*	8.2µM*	3.26µM*
CCCCN(CC)S(=O)(=O)c1ccc2c(c1)n(C)c(=O)c(=O)n2C	i	3.1%	i	1.4%	-19.5%	-26.0%
COc1ccc(-c2ccnc(-n3ncc(C(=O)NC(C)(C)CO)c3C3CC3)n2)cc1F	.	.	.	.	14.2%[9.04 µM]	-5.2%
CCCOc1ccc(C(=O)Nc2ccc3oc(-c4ccc5ccccc5c4)nc3c2)cc1	i	.	i	.	5.7%	-6.8%
Cc1cc2c(cc1S(=O)(=O)N(CCN(C)C)Cc1ccccc1)OCC(=O)N2	i	.	i	.	13µM*	?
CCc1nc2ccc(C(=O)N(C)CCCN(C)C)cn2c1N(C=O)CCC(C)C	i	13.3%	i	6.2%	-15.7%	-8.7%
O=C(NC1CCCC1)c1cc2c(ccc3ccccc32)o1	?	-13.0%	?	-11.6%	?	20.6µM*
COC(=O)C1CCN(Cc2ccc3c(c2)CN(C(=O)C(C)N2CCOCC2)CCO3)CC1 (stereo not given)	.	.	.	.	13.8%	-0.7%
O=C(Cc1cccc(NC(=O)C2CCN(C(=O)CCc3ccccc3)CC2)c1)Nc1cccc(C(=O)N2CCCC2)c1	i	0.0%	i	-3.0%	?	16.4µM*
COc1cccc(C2CC(c3cccs3)=NN2C(=O)c2ccco2)c1O (stereo not given)	i	?	i	-24.5%	-1.0%	-11.1%
O=C1NN=C(c2ccc(Cl)cc2)CC1c1cccc(Cl)c1 (stereo not given)	?	-24.8%	i	-0.1%[9.24 µM]	29.1µM*	16.4µM*
Cn1c(CC(=O)NNC(=O)c2ccccc2[N+](=O)[O-])nc2ccccc21	i	0.3%	i	12.2%	9.2%	-7.2%
SMILES	KB-V1 MDR tox	HT1080NT lethal	KB-3-1 tox	HT1080 IDH1KD tx	DT40 TDP1 CPT	TDP1 cell noCPT
CC(C)(C)N(CC#CCC1(O)c2ccccc2-c2ccccc21)CCO	i	-13.2%	i	-6.8%	14.2%	-21.2%
CCN(C(=O)c1ccc(NC(=O)C2CCCCC2C(=O)O)cc1)c1ccccc1 (stereo not given)	i	2.4%	i	1.6%	14.2%	-3.0%
CCCCn1c(N)c(N(Cc2ccccc2OC)C(=O)c2ccc(N3CCCC3=O)cc2)c(=O)[nH]c1=O	i	-2.7%	i	4.5%	-12.9%	2.4%
Clc1ccc(-c2nc(NCCCN3CCOCC3)c3ccccc3n2)cc1	?	23.1µM*	i	?	?	18.4µM*
Cc1cccc(NC(=O)C2CCCN2S(=O)(=O)c2ccc3nc(-c4ccccc4)[nH]c3c2)c1 (stereo not given)	.	.	.	.	?	18.4µM*
Cc1cc(C)c(S(=O)(=O)NCc2csc(C)n2)c(C)c1	i	3.3%	i	1.6%	-18.9%	2.2%
CC12CCC(=O)N1C(C(=O)NCCc1ccc(S(N)(=O)=O)cc1)CS2 (stereo not given)	i	5.5%	i	10.1%	-0.7%	-4.5%
CC12CC3(C)CC(C)(C1)CC(C(=O)NC1=NCCS1)(C2)C3	i	-2.5%	i	2.9%	23.1µM*	?
CC1=[N+]([O-])C(C)(C)C(c2ccc(Br)cc2)=[N+]1[O-]	?	-0.4%	i	-0.1%	-0.7%	-2.8%
CCOc1ccccc1/C=C(/NC(=O)c1ccccc1)C(=O)NC(C)c1ccccc1 (stereo not given)	?	-1.0%	i	2.3%	23.1µM*	?
Cc1[nH]n(-c2ccc([N+](=O)[O-])cc2)c(=O)c1C=NCC1CCCO1 (stereo not given)	?	-25.9%	?	-16.8%	10.3µM*	10.3µM*
CN(C)S(=O)(=O)N1CCC(Oc2ccc(C(=O)N3CCCCCC3)cc2)CC1	?	-1.2%	i	-15.4%	23.1µM*	13µM*
Cc1ccc(-c2csc(Nc3ccccn3)n2)cc1	i	?	i	-27.7%	?	?
COc1ccccc1C(CC(=O)O)c1ccc2c(c1)OCO2 (stereo not given)	i	0.2%	i	8.1%	-0.7%	26.6%
Cc1ccc(C(C)NC(=O)c2cc3cc(Br)ccc3oc2=N)cc1 (stereo not given)	?	9.3%	i	-1.0%	23.1µM*	20.6µM*
CCCNC(=O)c1cc(C2CCCCN2C(=O)c2cc(F)ccc2C)on1 (stereo not given)	i	13.3%	i	0.0%	-27.7%	-21.7%
CSc1cccc(NC(=O)CC(c2ccc(F)cc2)N2Cc3ccccc3C2=O)c1 (stereo not given)	.	.	.	.	23.1µM*	20.6µM*
C[C@H]1CN=C(N(C)C)N1CCCC1CCCCC1	i	-7.7%	i	-4.6%	20.6µM*	16.4µM*
COc1ccc(CNC(=O)c2ccc(NC(=O)N3CCSc4ncccc43)cc2)cc1	i	.	i	.	?	?
COc1ccc(/C(C)=N/NC(=O)CNC(=O)c2cccs2)cc1OC	i	-0.5%	i	-2.9%	1.1%	-24.4%

Screening results (PubChem BioAssay)
